# Source: PubChem BioAssay (NCI)
# This is part of a sample that, as a whole, favours compounds with a hit. Of some 83,000 tested, about 20% had one in any assay.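 Testing used 96-well plates and a 48-hour single-concentration exposure. Example: -40 means 40% of the starting cells died.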 Unmarked numbers belong to inactive results. The source made the active and inactive calls. The calls were made as follows: active = growth percent below 10; inactive = the rest.
# Experiments:
# Experiment in all cases: NCI-60 one-dose screen, 48 h (100 = growth as untreated, 0 = no growth, -100 = all killed)
# Conditions in all cases: 10 µM unless noted
# SR leukemia = test system: SR leukemia
# RPMI-8226 leukemia = test system: RPMI-8226 leukemia
# OVCAR-8 ovarian = test system: OVCAR-8 ovarian
# OVCAR-5 ovarian = test system: OVCAR-5 ovarian
# OVCAR-4 ovarian = test system: OVCAR-4 ovarian
# SK-OV-3 ovarian = test system: SK-OV-3 ovarian
# IGROV1 ovarian = test system: IGROV1 ovarian
# OVCAR-3 ovarian = test system: OVCAR-3 ovarian
# HS 578T breast = test system: HS 578T breast
# NCI/ADR-RES ovarian = test system: NCI/ADR-RES ovarian
SMILES,growth (SR leukemia),growth (RPMI-8226 leukemia),growth (OVCAR-8 ovarian),growth (OVCAR-5 ovarian) [%],growth (OVCAR-4 ovarian),growth (SK-OV-3 ovarian),growth (IGROV1 ovarian),growth (OVCAR-3 ovarian),growth (HS 578T breast),growth (NCI/ADR-RES ovarian) [%]
CN(C)CCCOc1c(Br)cc(/C=C/C(=O)N(C)CCc2cc(Br)c(OCCCN(C)C)c(Br)c2)cc1Br,-34.5% (active),-23.6% (active),30.7%,79.1,79.7%,102%,48.2%,75.7%,75.7%,56.6
COc1cccc(-c2nc3sccn3c2-c2ccnc(NCCNC(=O)Nc3cccc(C(F)(F)F)c3)n2)c1,38.5%,20.4%,21.3%,103,91.1%,78.6%,50.9%,66.3%,–,27.2
O=C1C(Cl)=C(Nc2cccc3cc4ccccc4nc23)C(=O)c2ccccc21,45.1%,48.7%,32.6%,53.8,55.4%,44.3%,37.2%,64.4%,95.2%,42.8
COc1ccc(-c2nnc(SCC(=O)N3CCN(c4cc5c(cc4F)c(=O)c(C(=O)O)cn5C4CC4)CC3)o2)cc1OC,90.6%,90.1%,96.9%,96.2,103%,84.2%,97.1%,111%,101%,98.1
CC(C)(C)OC(=O)N1CC(Cn2cc(C(F)(F)F)c3c(Cl)ncnc32)C1,-60.9% (active),-48.4% (active),-72.4% (active),112,81.6%,-24.4% (active),-79.1% (active),-49.9% (active),-9.74% (active),77.7
Nc1nccc2c1ccn2-c1ccc(NC(=O)Nc2cccc(C(F)(F)F)c2)cc1,91.5%,67.4%,93.1%,97.9,108%,104%,95.1%,80.8%,–,89.3
NS(=O)(=O)c1ccc(Nc2nc(O)c(/C=C3\C=Nc4ccccc43)s2)cc1,99.2%,95%,94.5%,111,125%,102%,92.5%,102%,87.5%,101
N#CC(C#N)=C(C#N)c1c[nH]c2ccccc12,58.1%,68.4%,87.7%,102,73.5%,82.7%,75.2%,74.7%,87.7%,96.1
CC(=O)n1cc(/C=C2\N=C(c3ccc(Cl)cc3)N(c3ccc(S(=O)(=O)Nc4nccs4)cc3)C2=O)c2ccccc21,61.3%,62%,66.1%,105,73.3%,110%,91.4%,76.9%,72.4%,106
Cc1ccc2nc(-c3ccc(-n4on4-c4ccc(/C=C/c5ccc(-n6on6-c6ccc(-c7nc8ccc(C)cc8s7)cc6)cc5S(=O)(=O)O)c(S(=O)(=O)O)c4)cc3)sc2c1,113%,102%,116%,105,118%,113%,101%,107%,116%,109
O=C(Cn1c2ccccc2c2ccncc21)N/N=C\c1ccc2ccccc2c1,33.5%,-1.73% (active),14.2%,75.2,-11% (active),36%,43.1%,-37.1% (active),38.2%,27.2
Nc1c(C(=O)O)[nH]c(=O)[nH]c1=O,90.2%,99.9%,108%,105,111%,102%,112%,105%,102%,108
COc1ccc(/C=C/C(=O)c2ccc(Oc3ncnc4ccccc34)cc2)cc1OC,16.7%,0.391% (active),85.1%,92.9,70.4%,91.1%,33.5%,43.8%,88.5%,80.3
CCCCOc1c(N)cccc1C(=O)OCCN(CC)CC,83.9%,123%,92.8%,113,107%,108%,104%,101%,102%,106
CCNc1cc(S(=O)(=O)O)ccc1C,113%,98%,97.3%,106,110%,92.4%,106%,116%,–,102
Cc1ccccc1C[P+](c1ccccc1)(c1ccccc1)c1ccccc1,22.2%,10%,18.7%,55.2,3.27% (active),42.6%,20%,1.98% (active),–,114
Fc1cccc(F)c1C#Cc1ccc2cccnc2c1,75.4%,70.2%,87.3%,136,75.1%,95.7%,56.3%,83.5%,–,90.8
FC(F)(F)c1cn(CC2CNC2)c2ncnc(Cl)c12,87%,105%,92.2%,112,110%,108%,105%,103%,105%,102
c1ccc(OCC[P+](c2ccccc2)(c2ccccc2)c2ccccc2)cc1,22.7%,10.9%,24.5%,43.1,15.8%,39.5%,8.06% (active),-31.5% (active),–,108
CC(Cl)(CCl)CS(=O)(=O)c1ccc(Cl)cc1 (stereo unspecified),96.2%,99.8%,97.4%,113,111%,102%,115%,110%,–,110
COc1ccc(-c2nn(-c3ccc(NC(=O)Nc4cc(C(F)(F)F)cc(C(F)(F)F)c4)cc3)cc2-c2ccncc2)cc1Cl,1.23% (active),-29.3% (active),12.9%,17.7,47%,22.9%,26.3%,3.27% (active),–,14
Cc1cc(-c2ccccc2)nc2ccccc12,97.1%,83.3%,98.1%,115,90.1%,74.9%,92.5%,105%,97.3%,102
COc1cc(C(=O)NNC(=O)c2ccccc2O)cc(OC)c1OC,77.8%,86.8%,82.9%,103,110%,87.8%,98.8%,109%,95.1%,94.5
Nc1nccc2c1ccn2-c1ccc(NC(=O)c2ccc(N3CCOCC3)c(C(F)(F)F)c2)cc1,14.9%,-29.9% (active),28%,14.2,77.4%,48.4%,35.8%,46%,–,49.3
Cc1cccc(Cc2cnc(NC(=O)CCc3ccc(C)o3)s2)c1,5.14% (active),5.07% (active),20.3%,35.7,53.3%,24.5%,32.2%,2.58% (active),27.6%,17.2
COc1ccc2c(c1)OC(N)=C(C#N)C2c1ccc(F)c(F)c1 (stereo unspecified),12.2%,7.58% (active),33.9%,51.6,73.6%,29%,53.5%,15.6%,35.7%,17.9
NS(=O)(=O)c1ccc(CCN2C(=O)/C(=C\c3ccc(Cl)cc3)C=C2c2ccc(Oc3ccccc3)cc2)cc1,45.9%,60.4%,71.4%,76.7,87.5%,93%,78.8%,81.3%,98.8%,78.3
